# Results as given in PubChem BioAssay.
# Calls of active or inactive are those of the source. Unless noted, the rule behind the calls is not given here.
# Key:
# [1] = compound effects on lung adenocarcinoma cell viability – A549, calcein-AM fluorescence, 48 h, basal, profiling panel (AID 1162); conditions: higher = more signal; note: test concentration not given here
# [2] = compound effects on differentiated 3T3-L1 adipocyte viability – cell-based, 3T3-L1 adipocytes, calcein-AM fluorescence, 48 h, basal, profiling panel (AID 1163); conditions: 3T3-L1 adipocytes viability, higher = more signal; note: test concentration not given here
# [3] = compound effects on hepatocellular carcinoma cell viability – HepG2, calcein-AM fluorescence, 48 h, basal, profiling panel (AID 1164); conditions: higher = more signal; note: test concentration not given here
# [4] = compound effects on multiple myeloma cell viability – MM1S, calcein-AM fluorescence, 48 h, basal, profiling panel (AID 1165); conditions: higher = more signal; note: test concentration not given here
# [5] = calcein-AM signal in unstimulated myeloma cells – cell-based, calcein-AM fluorescence, 48 h, PK04 Diversity Set, profiling panel (AID 1166); conditions: RPMI8226 myeloma viability, higher = more signal;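 note: cells grown under basal conditions without added stimulus; test concentration not given here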
# [6] = JC-1 mitochondrial signal, unstimulated HepG2 cells – cell-based, JC-1 fluorescence, 24 h, 100 nL compound, profiling panel (AID 1167); conditions: HepG2 mitochondrial potential, higher = more signal; note: test concentration not given here
# [7] = JC-1 mitochondrial signal, unstimulated adipocytes – cell-based, JC-1 fluorescence, 3T3-L1 adipocytes, 24 h, 100 nL compound, profiling panel (AID 1168); conditions: JC-1 mitochondrial fluorescence, higher = more signal, called active from +8 up or from −8 down; note: test concentration not given here
# [8] = JC-1 mitochondrial signal, unstimulated myeloma cells – cell-based, JC-1 fluorescence, RPMI8226, 24 h, 100 nL compound, profiling panel (AID 1169); conditions: JC-1 mitochondrial potential fluorescence, higher = more signal; note: test concentration not given here
# [9] = JC-1 mitochondrial signal, unstimulated MM1S myeloma – cell-based, JC-1 fluorescence, 24 h, 100 nL compound, profiling panel (AID 1170); conditions: MM1S mitochondrial potential, higher = more signal; note: test concentration not given here
# [10] = resazurin metabolic signal in A549 cells – cell-based, resazurin fluorescence, 24 h, PK04 Diversity Set, profiling panel (AID 1171); conditions: A549 viability, higher = more signal, called active from +8 up or from −8 down; note: test concentration not given here
# [11] = resazurin metabolic signal in HepG2 cells – cell-based, resazurin fluorescence, 24 h, PK04 Diversity Set, profiling panel (AID 1172); conditions: HepG2 viability, higher = more signal; note: test concentration not given here
# [12] = budding yeast growth changes without added modifier – OD600, strain BY4716, 24 h, basal condition, primary screen (AID 1173); conditions: S. cerevisiae BY4716 growth, OD600, 24 h; higher = more signal, called active from +8 up or from −8 down
# [13] = viability profiling in MM1S myeloma cells – cell-based, resazurin fluorescence, basal, 24 h, PK04 Diversity Set, profiling panel (AID 1174); conditions: higher = more signal, called active from +8 up or from −8 down; note: test concentration not given here
# [14] = molecular target: Dihydroorotate dehydrogenase (quinone), mitochondrial (Plasmodium falciparum (isolate 3D7)) (UniProt Q08210); assay: inhibition of P. falciparum DHODH – biochemical, C-terminal His tag, absorbance 600 nm, primary screen (AID 1175); conditions: PfDHODH enzyme, DCIP absorbance 600 nm; higher = more signal, called active from +8 up or from −8 down;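 note: recombinant parasite enzyme with a five histidine tag at its C terminus; test concentration not given here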
# Dihydroorotate dehydrogenase (quinone), mitochondrial (Plasmodium falciparum (isolate 3D7)), sequence (Q08210 whole entry, looked up): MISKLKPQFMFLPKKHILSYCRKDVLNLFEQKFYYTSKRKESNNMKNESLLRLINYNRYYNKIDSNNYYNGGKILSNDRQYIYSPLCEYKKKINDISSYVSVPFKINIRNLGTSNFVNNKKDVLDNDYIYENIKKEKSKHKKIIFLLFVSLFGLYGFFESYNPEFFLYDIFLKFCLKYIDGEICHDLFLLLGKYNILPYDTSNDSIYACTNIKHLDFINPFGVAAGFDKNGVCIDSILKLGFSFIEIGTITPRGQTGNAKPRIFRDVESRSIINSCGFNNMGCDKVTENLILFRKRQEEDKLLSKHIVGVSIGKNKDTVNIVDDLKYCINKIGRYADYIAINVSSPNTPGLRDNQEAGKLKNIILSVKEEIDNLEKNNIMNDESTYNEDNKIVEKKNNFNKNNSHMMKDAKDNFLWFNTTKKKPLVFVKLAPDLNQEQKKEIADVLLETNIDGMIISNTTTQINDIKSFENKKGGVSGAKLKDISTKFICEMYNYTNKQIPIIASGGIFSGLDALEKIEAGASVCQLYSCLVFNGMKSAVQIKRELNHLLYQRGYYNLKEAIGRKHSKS
# [15] = inhibition of PAO1 biofilm formation – strain PAO1, LB-PBS medium, absorbance 600 nm, primary screen (AID 1176); note: test concentration not given here; conditions: P. aeruginosa PAO1 growth/biofilm, A600, 12 h; higher = more signal
# [16] = growth modulation of vineyard yeast isolate – strain RM11-1a, OD600, basal, 24 h, primary screen (AID 1177);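 note: cultures grown under basal conditions with no added stressor; test concentration not given here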; conditions: S. cerevisiae RM11-1a growth, OD600, 24 h; higher = more signal, called active from +8 up or from −8 down
# [17] = growth of efflux-deficient E. coli DRC39 – strain DRC39, OD650, 24 h, E. coli filamentation inducers, primary screen (AID 1178);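 note: growth measured as culture turbidity by optical density at 650 nm; test concentration not given here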; conditions: E. coli DRC39 acrAB, higher = more signal, called active from +8 up or from −8 down
# [18] = growth of efflux-deficient E. coli DRC39 – strain DRC39, OD650, 48 h, E. coli filamentation inducers, primary screen (AID 1179);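 note: screen aims at cell division blockers that make cells filament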; conditions: E. coli DRC39 delta-acrAB growth, higher = more signal, called active from +8 up or from −8 down
# [19] = viability profiling in RPMI8226 myeloma cells – cell-based, resazurin fluorescence, basal, 24 h, PK04 Diversity Set, profiling panel (AID 1180); conditions: higher = more signal;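 note: RPMI8826 multiple myeloma cell line at 5000 cells per well; test concentration not given here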
# [20] = molecular target: E3 ubiquitin-protein ligase XIAP (Homo sapiens) (UniProt P98170); assay: small molecules binding XIAP protein – biophysical, small-molecule microarray, fluorescence 635 nm, primary screen (AID 1181); conditions: higher = more signal;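 note: score merges 667 nm emission and signal to noise over triplicate slides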
# E3 ubiquitin-protein ligase XIAP (Homo sapiens), sequence (P98170 whole entry, looked up): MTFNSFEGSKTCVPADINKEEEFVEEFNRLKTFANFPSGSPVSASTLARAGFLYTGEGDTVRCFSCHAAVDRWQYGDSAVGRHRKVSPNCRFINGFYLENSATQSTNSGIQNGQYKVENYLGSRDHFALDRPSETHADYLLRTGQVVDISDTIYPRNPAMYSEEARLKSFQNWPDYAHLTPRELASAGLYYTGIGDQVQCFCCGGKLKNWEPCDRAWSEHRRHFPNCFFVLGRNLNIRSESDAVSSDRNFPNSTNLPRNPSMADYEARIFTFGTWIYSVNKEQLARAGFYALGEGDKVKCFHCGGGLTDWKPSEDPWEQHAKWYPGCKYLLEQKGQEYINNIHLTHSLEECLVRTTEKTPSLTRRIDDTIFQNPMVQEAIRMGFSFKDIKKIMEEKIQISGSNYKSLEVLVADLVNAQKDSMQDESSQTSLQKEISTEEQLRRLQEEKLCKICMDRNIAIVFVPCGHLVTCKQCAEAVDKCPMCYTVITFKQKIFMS
Structure (SMILES),z-score [1],z-score [2],z-score [3],z-score [4],z-score [5],z-score [6],z-score [7],z-score [8],z-score [9],z-score [10],z-score [11],z-score [12],z-score [13],composite z-score [14],z-score [15],z-score [16],z-score [17],z-score [18],z-score [19],composite z-score [20]
COCCCNC(=O)[C@@]1(Cc2ccccc2I)c2ccccc2C(=O)N(Cc2ccccc2)[C@H]1c1ccc(CO)cc1,0.954,0.387,0.828,-0.657,-1.25,1.71,-0.432 (inactive),-0.136,0.651,1.67 (inactive),0.348,0.346 (inactive),1.01 (inactive),1.17 (inactive),-0.205 (inactive),2.28 (inactive),0.322 (inactive),-0.15 (inactive),1.5,-0.193
COCCOC(=O)N1C(=O)[C@@]2(c3cc(C#Cc4ccc(OC)cc4)ccc31)[C@H](C(N)=O)[C@H]1C(=O)O[C@H](c3ccccc3)[C@H](c3ccccc3)N1[C@@H]2c1ccc(O)cc1,0.363,0.632,-0.905,0.152,-2.22,-0.933,0.454 (inactive),-0.677,-0.317,0.179 (inactive),-0.0716,-0.823 (inactive),0.277 (inactive),-0.265 (inactive),0.886 (inactive),-0.0047 (inactive),-0.102 (inactive),0.236 (inactive),-0.394,0.0849
COCCOC(=O)N1C(=O)[C@@]2(c3cc(C#CC4(O)CCCCCC4)ccc31)[C@H](c1ccc(O)cc1)N1[C@H](c3ccccc3)[C@H](c3ccccc3)OC(=O)[C@H]1[C@@H]2C(=O)N1CCc2cc(OC)c(OC)cc2C1,-0.742,0.0633,-0.592,-0.435,-0.165,-0.206,-0.947 (inactive),0.83,-0.494,1.65 (inactive),2.14,-0.169 (inactive),0.493 (inactive),-0.102 (inactive),-0.0242 (inactive),-0.592 (inactive),0.351 (inactive),-0.8 (inactive),0.0494,-0.313
C=CCCN(CC#C[C@H]1Oc2ccccc2S(=O)(=O)N2CCC[C@@H]12)S(=O)(=O)c1ccc(C)cc1,0.436,-0.257,-0.383,-3.21,-1.77,0.825,-0.184 (inactive),-0.972,-1.5,0.967 (inactive),-0.28,-0.0024 (inactive),-1.33 (inactive),0.711 (inactive),0.425 (inactive),1.62 (inactive),0.0069 (inactive),-0.285 (inactive),-1.55,0.0027
CCOC(=O)C1=C[C@@H](C(C)(C)C)N(S(=O)(=O)c2ccc(C)cc2)[C@H]1c1ccc(Cl)c(Cl)c1,-0.292,-0.257,-1.36,-0.266,-0.986,4.44,-1.66 (inactive),-0.981,-1.33,-2.26 (inactive),-0.331,1.63 (inactive),-1.01 (inactive),0.89 (inactive),0.546 (inactive),1.26 (inactive),-0.723 (inactive),-0.398 (inactive),-2.92,-0.0351
C=CCN1C(=O)[C@]2(COC(c3ccc(OCCCO)cc3)=N2)Cc2ccccc21,0.78,1.94,0.641,-1.22,-0.326,0.53,0.625 (inactive),-0.808,-0.599,-0.183 (inactive),0.653,-1.8 (inactive),-0.99 (inactive),-1.5 (inactive),0.286 (inactive),-0.675 (inactive),0.695 (inactive),1.54 (inactive),-0.126,0.0933
Cc1cccc(/C=C/C=O)c1,0.175,-0.49,0.486,-0.127,-0.46,0.895,0.898 (inactive),-0.691,-0.313,0.0956 (inactive),0.033,-2.91 (inactive),-0.0488 (inactive),-1.16 (inactive),0.13 (inactive),-0.181 (inactive),0.578 (inactive),0.35 (inactive),0.387,-0.0559
Cc1c(NC(=O)/C(C#N)=C/C=C/c2ccccc2)c(=O)n(-c2ccccc2)n1C,-0.864,0.287,0.458,0.142,0.24,-1.05,-0.113 (inactive),0.305,0.56,-0.2 (inactive),-0.0273,-0.0874 (inactive),-0.335 (inactive),0.316 (inactive),0.242 (inactive),-0.74 (inactive),1.39 (inactive),0.0139 (inactive),0.161,0.313
O=C1C2C=CC(C(O)c3ccc(Br)cc3)N(n3cnnc3)C2C(=O)N1Cc1ccccc1 (stereo not given),-1.71,-1,-3.58,-0.496,-3.99,-0.422,0.633 (inactive),-0.212,0.00374,0.0637 (inactive),-0.009,-17.1 (active),-0.381 (inactive),-1.37 (inactive),-0.184 (inactive),-23 (active),-0.999 (inactive),-1.96 (inactive),-0.396,1.33
CN(C)CCCC[C@@H]1NC(=O)[C@@H]2C[C@H](C(=O)NCCCCCN)[C@H](c3ccc(O)cc3)N2C1=O,0.635,0.177,-0.0772,0.189,-0.115,1.25,0.665 (inactive),-0.286,-0.592,-0.475 (inactive),-0.24,-0.235 (inactive),-0.507 (inactive),-1.33 (inactive),-0.0491 (inactive),-0.361 (inactive),0.591 (inactive),1.09 (inactive),-0.948,-0.134
COCCOC(=O)N1C(=O)[C@@]2(c3cc(C#CC4=CCCCC4)ccc31)[C@H](C(=O)N1CCN(c3ncccn3)CC1)[C@H]1C(=O)O[C@H](c3ccccc3)[C@H](c3ccccc3)N1[C@@H]2c1ccc(OCCO)cc1,-0.167,0.937,-0.247,-1.05,-0.812,-0.203,1.59 (inactive),-0.606,-0.822,0.532 (inactive),0.156,1.31 (inactive),0.162 (inactive),-0.204 (inactive),3.13 (inactive),1.69 (inactive),0.208 (inactive),-0.564 (inactive),-0.147,-0.0389
C=C(/C(=C/C[C@@H](OC(=O)c1ccncc1)c1ccc(CO)o1)c1cc(C(=O)OC)ccc1OC)C(C)C,0.621,-0.619,0.486,-2.99,-2.18,0.654,-0.369 (inactive),-0.688,-1.97,-0.0675 (inactive),-0.512,-0.128 (inactive),-0.51 (inactive),-1.49 (inactive),0.519 (inactive),-0.0289 (inactive),0.885 (inactive),0.64 (inactive),-0.533,-0.187
C=CCN1C(=O)[C@@]2(O[C@@H](CCO)[C@H]([Si](C)(C)c3ccc(OC)cc3)[C@H]2C)c2cc(NC(C)=O)ccc21,0.103,-0.213,-0.411,-1.36,-1.56,-0.96,-0.296 (inactive),-0.484,-0.722,-1.17 (inactive),-0.865,-1.47 (inactive),-1.6 (inactive),-1.13 (inactive),-0.188 (inactive),1.48 (inactive),0.166 (inactive),0.121 (inactive),-1.43,0.436
Cc1ccc(C(C)CC(O)C2C=CC3C(=O)NC(=O)C3N2Nc2ccccn2)o1 (stereo not given),0.378,-0.671,1.37,-0.333,0.635,0.117,-0.0169 (inactive),-0.263,-0.408,-0.793 (inactive),-0.668,0.258 (inactive),-1.19 (inactive),0.936 (inactive),1.04 (inactive),0.735 (inactive),0.168 (inactive),0.215 (inactive),-0.355,-0.127
COc1ccc([Si](C)(C)[C@H]2[C@H](CC(=O)N3CCC[C@H]3CO)O[C@@]3(C(=O)N(Cc4cccc(N5CCC5=O)c4)c4ccccc43)[C@@H]2C)cc1,-0.246,1.57,-0.108,-2.2,-4.11,3.25,-0.457 (inactive),-1.14,0.619,-1.2 (inactive),-1.26,0.124 (inactive),-0.616 (inactive),-7.33 (inactive),0.507 (inactive),1.23 (inactive),0.791 (inactive),0.473 (inactive),-0.826,-0.152
C=C(/C(=C/C[C@@H](OC(C)=O)c1ccc(CO)o1)c1cnc2ccccc2c1)C(C)C,-0.0718,1.36,-1.07,-0.644,-0.596,-1.33,-0.561 (inactive),-0.292,0.335,-1.45 (inactive),-1.05,-0.177 (inactive),0.0858 (inactive),-8.23 (active),0.0721 (inactive),0.27 (inactive),0.99 (inactive),-0.0766 (inactive),0.0262,0.701
C=CCOC(=O)[C@@H]1[C@H]2C(=O)O[C@H](c3ccccc3)[C@H](c3ccccc3)N2[C@H](c2ccc(OCCOC(=O)[C@H]3C[C@H]4C(=O)N[C@@H](CC(C)C)C(=O)N4[C@H]3c3cccc(OCCO)c3)cc2)[C@@]12C(=O)Nc1ccc(I)cc12,0.704,1.54,-0.533,-0.727,-1.34,-1.91,1.59 (inactive),-0.946,-1.2,-0.304 (inactive),-0.525,-0.195 (inactive),-0.77 (inactive),1.64 (inactive),3.38 (inactive),1.58 (inactive),-0.111 (inactive),-1.14 (inactive),-0.747,-0.0876
